Results filed as inconclusive are left out. A call without a number means that no potency is given here. Some structures have more than one record in an assay (separate samples or runs), and their calls can disagree. Active and inactive are the calls of the source. Calls come from the whole dose curve.
Columns and labels:
[1] = target: Acetylcholinesterase (Homo sapiens) (UniProt P22303); test: Acetylcholinesterase (AChE) small molecule antagonists: colormetric cell-based qHTS assay (AID 1347395); note: nearly all actives have a fitted effect of over 30% in size; note: potency is the fitted concentration of half-maximal effect
Acetylcholinesterase (Homo sapiens), sequence (P22303 whole entry, looked up): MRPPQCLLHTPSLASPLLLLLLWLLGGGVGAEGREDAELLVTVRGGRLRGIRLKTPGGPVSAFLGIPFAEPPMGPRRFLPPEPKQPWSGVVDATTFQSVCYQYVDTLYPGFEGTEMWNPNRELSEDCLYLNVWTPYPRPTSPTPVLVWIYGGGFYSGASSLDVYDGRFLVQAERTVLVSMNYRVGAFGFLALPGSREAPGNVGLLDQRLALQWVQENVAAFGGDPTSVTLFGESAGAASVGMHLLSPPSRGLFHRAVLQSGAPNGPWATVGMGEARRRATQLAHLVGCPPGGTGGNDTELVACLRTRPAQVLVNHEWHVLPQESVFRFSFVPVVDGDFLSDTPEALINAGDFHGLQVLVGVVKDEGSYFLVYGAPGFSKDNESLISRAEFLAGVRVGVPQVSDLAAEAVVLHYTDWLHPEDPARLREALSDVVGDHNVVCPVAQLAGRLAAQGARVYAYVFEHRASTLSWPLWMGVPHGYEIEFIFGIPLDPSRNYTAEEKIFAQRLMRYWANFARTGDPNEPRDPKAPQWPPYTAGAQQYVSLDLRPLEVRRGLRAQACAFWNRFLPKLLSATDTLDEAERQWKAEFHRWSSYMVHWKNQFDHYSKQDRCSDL
Summary of the method: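 In this cell-based qHTS, attached SH-SY5Y cells were treated with test chemicals for 30 min, after which acetylthiocholine hydrolysis was followed by DTNB colour development over 90 min at 37 C.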

[2] = target: Acetylcholinesterase (Homo sapiens) (UniProt P22303); test: Acetylcholinesterase (AChE) small molecule antagonists: enzyme-based qHTS assay (AID 1347397); settings: Potency: AChE enzyme activity inhibition; outcome: AChE enzyme activity inhibition; note: nearly all actives have a fitted effect of over 55% in size
Summary of the method: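 Enzyme inhibition was scored from DTNB-detected thiocholine formed by recombinant human AChE acting on acetylthiocholine. The 30 min compound preincubation and 10 min substrate reaction were both run at room temperature, with DMSO as vehicle control.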

[3] = target: Acetylcholinesterase (Homo sapiens) (UniProt P22303); test: Acetylcholinesterase (AChE) small molecule antagonists: fluorescence cell-based qHTS assay (AID 1347398); settings: Potency: AChE activity; outcome: AChE activity; note: nearly all actives have a fitted effect of over 50% in size; note: potency is the fitted concentration of half-maximal effect
Summary of the method: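 Endogenous acetylcholinesterase of SH-SY5Y neuroblastoma cells is measured in situ. After overnight attachment and 30 min compound exposure, cells receive acetylthiocholine and Thiolite Green; fluorescence is read after 40 min at room temperature.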

[4] = target: Acetylcholinesterase (Homo sapiens) (UniProt P22303); test: Acetylcholinesterase (AChE) small molecule antagonists: enzyme-based qHTS assay with human liver microsomes (AID 1347399); settings: Potency: qHTS inhibition; outcome: qHTS inhibition; note: nearly all actives have a fitted effect of over 60% in size
Summary of the method: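 Recombinant human AChE (50 mU/mL in the enzyme mix) and human liver microsomes (0.25 mg/mL final) were preincubated with compound and NADPH (0.25 mg/mL final) for 30 min at 37 C. Acetylthiocholine/DTNB was then added; thiocholine was read colorimetrically after 10 min at room temperature.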

Compound	Potency [1]	Potency [2]	Potency [3]	Potency [4]	activity, negative = inhibition [1]	activity change, negative = inhibition [2]	activity change, negative = inhibition [3]	activity change, negative = inhibition [4]
CCO[Si](CC(C)C)(OCC)OCC	inactive	inactive	inactive	inactive	–	–	–	–
CCC(=O)CC(C)CC (stereo not given)	–	–	–	–	-0.199% [at 0.435 µM] (inactive)	1.36% [at 0.435 µM] (inactive)	1.06% [at 0.439 µM] (inactive)	0% [at 0.435 µM] (inactive)
CCCC(C)CC (stereo not given)	inactive	inactive	inactive	inactive	–	–	–	–
Cc1cc(CC(=O)O)n(C)c1C(=O)c1ccc(Cl)cc1	inactive	inactive	inactive	inactive	–	–	–	–
CC(C)C(=O)OC/C=C/c1ccccc1	inactive	inactive	inactive	inactive	–	–	–	–
COc1cc2c(cc1OC)-c1cc(=Nc3c(C)cc(C)cc3C)n(C)c(=O)n1CC2	inactive	inactive	inactive	inactive	–	–	–	–
O=[N+]([O-])c1ccc2ncccc2c1	inactive	inactive	inactive	inactive	–	–	–	–
CN(C(=O)CN(CCO)CC(=O)N(C)C(C)(C)Cc1ccccc1)C(C)(C)Cc1ccccc1	inactive	inactive	inactive	inactive	–	–	–	–
FC(F)(F)/C(=N\OCC1OCCO1)c1ccc(Cl)cc1	inactive	inactive	inactive	inactive	–	–	–	–
Clc1ccc2c(c1)C(N1CCNCC1)=Nc1ccccc1O2	inactive	inactive	inactive	inactive	–	–	–	–
CCNc1cccc(C)c1	inactive	inactive	inactive	inactive	–	–	–	–
CC(N)C12CC3CC(CC(C3)C1)C2 (stereo not given)	inactive	inactive	inactive	inactive	–	–	–	–
NC(=O)NNC(N)=O	inactive	inactive	inactive	inactive	–	–	–	–
NC(=O)Cc1cccc2ccccc12	inactive	inactive	inactive	inactive	–	–	–	–
CCc1ccccc1	inactive	inactive	inactive	inactive	–	–	–	–
CC1(C)CC(OC(=O)CCCCCCCCC(=O)OC2CC(C)(C)NC(C)(C)C2)CC(C)(C)N1	–	–	–	–	-3.47% [at 23.6 µM] (inactive)	1.77% [at 23.6 µM] (inactive)	-14.4% [at 23.8 µM] (inactive)	0.16% [at 23.6 µM] (inactive)
CCNCCO	inactive	inactive	inactive	inactive	–	–	–	–
CCCCCCCCC1CO1 (stereo not given)	inactive	inactive	inactive	inactive	–	–	–	–
Nc1ccc2cc(S(=O)(=O)O)ccc2c1	inactive	inactive	inactive	inactive	–	–	–	–
CNS(=O)(=O)c1cc(C(=O)N2CCC(CCN3C4CCC3CC(n3c(C)nc5ccccc53)C4)(c3cccc(F)c3)CC2)c(Cl)cc1F (stereo not given)	8.94 µM (active)	inactive	7.96 µM (active)	inactive	–	–	–	–

Compound	Potency [1]	Potency [2]	Potency [3]	Potency [4]	activity, negative = inhibition [1]	activity change, negative = inhibition [2]	activity change, negative = inhibition [3]	activity change, negative = inhibition [4]
O=S(=O)(Oc1ccc(Cl)cc1)c1ccccc1	inactive	inactive	inactive	inactive	–	–	–	–
C=C(C)C(=O)OCCOC1CC2CC1C1C=CCC21 (stereo not given)	inactive	inactive	inactive	inactive	–	–	–	–
O=C(Cl)c1ccccc1[N+](=O)[O-]	inactive	inactive	inactive	inactive	–	–	–	–
O=C(O)CNC(=O)c1ccc(CO)o1	inactive	inactive	inactive	inactive	–	–	–	–
CC(=O)OC[C@H]1O[C@@](COC(C)=O)(O[C@H]2O[C@H](COC(C)=O)[C@@H](OC(C)=O)[C@H](OC(C)=O)[C@H]2OC(C)=O)[C@@H](OC(C)=O)[C@@H]1OC(C)=O	inactive	inactive	inactive	inactive	–	–	–	–
NC(=O)c1ccccc1O	inactive	inactive	inactive	inactive	–	–	–	–
O=C(O)CCCCCCC(=O)O	inactive	inactive	inactive	inactive	–	–	–	–
CCC(=O)OCCC(C)CCC=C(C)C (stereo not given)	inactive	inactive	inactive	inactive	–	–	–	–
O=C1CCc2ccccc2O1	inactive	inactive	inactive	inactive	–	–	–	–
OC/C(Br)=C(\Br)CO	inactive	inactive	inactive	inactive	–	–	–	–
CCCCCCCCSCCO	inactive	inactive	inactive	inactive	–	–	–	–
C/C=C/C=N/NC(=O)c1ccncc1	inactive	inactive	inactive	inactive	–	–	–	–
CC(C)=CCC[C@@](C)(O)[C@H]1CC=C(C)CC1	inactive	inactive	inactive	inactive	–	–	–	–
CCCCN(C)C	inactive	inactive	inactive	inactive	–	–	–	–
OC(CCN1CCCCC1)(c1ccccc1)c1ccccc1	inactive	inactive	inactive	inactive	–	–	–	–
CCCCCCCCCCC(=O)O	inactive	inactive	inactive	inactive	–	–	–	–
CN1C(CCl)Nc2cc(Cl)c(S(N)(=O)=O)cc2S1(=O)=O (stereo not given)	inactive	inactive	inactive	inactive	–	–	–	–
CC1=NN(c2ccc(C(=O)O)cc2)C(=O)C1	inactive	inactive	inactive	inactive	–	–	–	–
C=C(C)C1CC=C(C)C(=O)C1 (stereo not given)	inactive	inactive	inactive	inactive	–	–	–	–
CCN(CC)c1ccc(C(=C2C=CC(=[N+](CC)CC)C=C2)c2ccc(S(=O)(=O)O)cc2S(=O)(=O)[O-])cc1	inactive	inactive	inactive	inactive	–	–	–	–

Compound	Potency [1]	Potency [2]	Potency [3]	Potency [4]	activity, negative = inhibition [1]	activity change, negative = inhibition [2]	activity change, negative = inhibition [3]	activity change, negative = inhibition [4]
CNCCC(Oc1ccccc1OC)c1ccccc1 (stereo not given)	inactive	inactive	inactive	inactive	–	–	–	–
CC(=O)CC(=O)Nc1ccccc1C	inactive	inactive	inactive	inactive	–	–	–	–
CCCCCC[C@@H](O)C/C=C\CCCCCCCC(=O)O	inactive	inactive	inactive	inactive	–	–	–	–
C[C@H]1C[C@@H](O)CC(C)(C)C1	inactive	inactive	inactive	inactive	–	–	–	–
O=Cc1ccccc1O	inactive	inactive	35.6 µM (active) and inactive	inactive	–	–	–	–
Nc1ccncc1N	inactive	inactive	inactive	inactive	–	–	–	–
CC1=C(C)C(=O)C(C(CCCCCC(=O)O)c2ccccc2)=C(C)C1=O (stereo not given)	inactive	inactive	inactive	inactive	–	–	–	–
CC(=O)OC1CCCCC1	inactive	inactive	inactive	inactive	–	–	–	–
CC(CCC(=O)O)C(=O)O (stereo not given)	inactive	inactive	inactive	inactive	–	–	–	–
CC(=O)OCC(C)C	inactive	inactive	inactive	inactive	–	–	–	–
Cc1ncc[nH]1	inactive	inactive	inactive	inactive	–	–	–	–
Cc1nc2ccccc2c(=O)o1	inactive	inactive	inactive	inactive	–	–	–	–
COc1cc(NS(=O)(=O)c2ccc(N)cc2)nc(OC)n1	inactive	inactive	inactive	inactive	–	–	–	–
O=C(O)c1ccc(S(=O)(=O)O)cc1C(=O)O	inactive	inactive	inactive	inactive	–	–	–	–
CCCCC1CCC(=O)O1 (stereo not given)	inactive	inactive	inactive	inactive	–	–	–	–
O=C1Nc2cc(Cl)ccc2Oc2ccccc21	inactive	inactive	inactive	inactive	–	–	–	–
FC(F)(F)c1ccc(Cl)c(Cl)c1	inactive	inactive	inactive	inactive	–	–	–	–
CC(=O)c1ccc(Cl)c(Cl)c1Cl	inactive	inactive	inactive	inactive	–	–	–	–
c1ccc2cnccc2c1	inactive	inactive	inactive	inactive	–	–	–	–
CCCNC(C)C(=O)Nc1ccccc1C (stereo not given)	inactive	inactive	inactive	inactive	–	–	–	–

Source: PubChem BioAssay (Tox21)
